A selection: hits, their analogues and other compounds. The true share with any hit is near 18%.
IL1B secr inh: blocks inflammasome-driven IL-1 beta release; THP-1 LPS/ATP IL-1B secretion, AlphaLISA, 16 h; stronger effect = lower value; activity change, % at 57.5 µM; actives 4.7% (n = 360,000); in the data active means activity change below about -50%; inconclusive means mostly about -30% to -49%
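THP-1 cells pretreated 1 hr with compounds (up to 57.5 uM final), then stimulated with LPS (250 ng/mL final) plus ATP (1.25 mM final); secreted IL-1B measured by AlphaLISA after 16 hr, decreased signal indicating inhibition.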
TDP1 inh: inhibitors of human tyrosyl-DNA phosphodiesterase TDP1; Potency, µM (top dose mostly 130 µM), most hits filed as inhibitors; recombinant TDP1, AlphaScreen DNA substrate cleavage; AID 485290; Q9NUW8; actives 0.28% (n = 350,000); further: nearly all actives have a fitted effect of over 40% in size
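Tdp1 1 nM final; 15 min RT w/ cpd; substrate 15 nM, 5 min; beads 10 ug/ml, 10 min; AlphaScreen read. Neg ctrl: no enzyme.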
CtBP-E1A inh: blocks the CtBP interaction with E1A | AlphaScreen GST-E1A/His-CtBP binding, 1536-well; stronger effect = lower value | AID 651724 | activity change, % (no concentration beside the values) | actives 0.49% (n = 340,000); in the data active means activity change below about -65%; inconclusive means mostly about -30% to -63%
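GST-E1A and His-tagged CtBP (125 nM each as 5X stock) were preincubated with pin-transferred compound for 2 h at 37 °C in the dark, then glutathione donor and nickel acceptor beads were added for 1 h before AlphaScreen reading.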
Six1-Eya2 inh: blocks human Six1 binding to Eya2; AlphaScreen GST-Six1/His-Eya2 binding, biochemical; stronger effect = lower value; Q15475+O00167; AID 651725; activity change, % (test concentration not listed); actives 0.56% (n = 360,000); in the data active means activity change below about -65%; inconclusive means mostly about -30% to -63%
Target sequence (O00167 whole entry, looked up): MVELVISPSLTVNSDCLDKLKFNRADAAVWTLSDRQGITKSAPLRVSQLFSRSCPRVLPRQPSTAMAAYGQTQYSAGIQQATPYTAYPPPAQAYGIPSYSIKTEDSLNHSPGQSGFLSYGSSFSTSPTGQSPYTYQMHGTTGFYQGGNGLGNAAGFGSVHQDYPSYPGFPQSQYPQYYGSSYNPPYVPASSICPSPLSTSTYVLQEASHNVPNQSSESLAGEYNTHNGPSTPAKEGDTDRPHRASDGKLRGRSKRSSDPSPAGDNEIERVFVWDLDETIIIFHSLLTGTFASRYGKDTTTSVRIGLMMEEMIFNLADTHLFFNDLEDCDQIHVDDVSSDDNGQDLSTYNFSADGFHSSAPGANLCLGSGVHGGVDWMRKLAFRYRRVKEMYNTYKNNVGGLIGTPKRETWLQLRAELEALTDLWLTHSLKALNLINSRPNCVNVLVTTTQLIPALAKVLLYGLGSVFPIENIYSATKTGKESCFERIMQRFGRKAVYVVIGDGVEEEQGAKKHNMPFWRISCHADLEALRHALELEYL
Target sequence (Q15475 whole entry, looked up): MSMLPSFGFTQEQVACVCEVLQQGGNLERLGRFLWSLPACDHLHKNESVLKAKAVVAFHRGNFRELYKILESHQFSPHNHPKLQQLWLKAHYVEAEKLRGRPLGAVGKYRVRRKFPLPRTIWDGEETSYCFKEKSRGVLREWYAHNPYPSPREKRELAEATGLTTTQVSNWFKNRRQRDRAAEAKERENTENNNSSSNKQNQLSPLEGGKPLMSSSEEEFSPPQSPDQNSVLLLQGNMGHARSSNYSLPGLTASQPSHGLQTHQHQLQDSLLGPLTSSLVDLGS
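AlphaScreen with GST-Six1 and His-Eya2 (5X mix: 250 nM and 500 nM), glutathione donor and nickel acceptor beads; buffer 50 mM Tris pH 8.0, 300 mM NaCl, 1 mM TCEP; 1 h at 37 C in the dark.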
TDP1 cell CPT: DT40-hTDP1 cell growth loss with CPT; chicken DT40 Tdp1-/-;hTDP1 cells + 20 nM CPT, ATP luminescence, 48 h; Potency, µM (doses to about 46.2 µM), hits mostly inhibitors; actives 12% (n = 420,000); further: nearly all actives have a fitted effect of over 55% in size
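Chicken DT40 Tdp1-/- cells complemented with human TDP1, 400 cells/well, exposed to compounds plus 20 nM camptothecin for at least 48 h at 37 C; viability read as ATP content by CellTiter-Glo luminescence.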
DT40 TDP1 no CPT: qHTS for Inhibitors of human tyrosyl-DNA phosphodiesterase 1 (TDP1): qHTS in cells in absence of CPT. actives 15% (n = 420,000). AID 686978, 2013. DT40 Tdp1-/- hTDP1 cells, no CPT, ATP luminescence, 48 h. Potency, µM (doses to about 46.2 µM), most hits filed as inhibitors; further: nearly all actives have a fitted effect of over 55% in size
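Growth kinetics read by CellTiter-Glo luminescence after ≥48 hr at 37 °C. Cells: DT40 Tdp1-/- stably carrying human TDP1, 400 per well, compound exposure in the absence of CPT (DMSO vehicle).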
Each line names hits and unclear results; the compound was inactive in the other large screens; ! = a repeat was not active. Unless noted, the call rests on the fitted dose curve; in most records, active means well fitted curve in the direction sought with a large enough effect; inconclusive means small, poorly fitted or top-dose-only effect, or another doubt; inactive means no such curve, though single readings can be large; an effect the other way counts as inactive or inconclusive.

CN(C)CCNC(=O)c1ccccc1-c1cc2ccccc2c(=O)o1	none (no result: TDP1 inh)
CN1CCN(S(=O)(=O)c2ccc3c(c2)NC(=O)C2CCCN32)CC1 (stereo not given)	DT40 TDP1 no CPT inconclusive
Cc1cc2oc(=O)cc(CN3CCN(Cc4ccccc4)CC3)c2cc1O	TDP1 cell CPT 8.2µM, DT40 TDP1 no CPT 7.3µM (no result: TDP1 inh, CtBP-E1A inh)
Cc1nc(Cl)sc1C(=O)Nc1cccc(Cl)c1	IL1B secr inh -56 (no result: TDP1 inh)
COc1cc(OC)cc(-c2c(-c3ccc(F)cc3)c3cc(-c4ccc(OC)nc4)ccc3n2C)c1	TDP1 cell CPT inconclusive, DT40 TDP1 no CPT 23µM
CCOc1ccc(/C=N/NC(=O)c2ccc(O)cc2)cc1CN1CC2CC(C1)c1cccc(=O)n1C2 (stereo not given)	CtBP-E1A inh inconclusive, TDP1 cell CPT inconclusive, DT40 TDP1 no CPT inconclusive
O=C(Nc1ccc2c(c1)OCCO2)c1cccc(Br)c1	IL1B secr inh -54.0
Cc1ccc(-n2c(CNc3ccc(F)cc3)nnc2SCC(=O)NCc2ccco2)cc1	TDP1 cell CPT 16.4µM, DT40 TDP1 no CPT inconclusive
CC(=O)Nc1ccc(S[C@@H](CCN2CC[C@H](O)CCC2=O)c2ccccc2)cc1	none
CCCCN(CC)C(=O)c1nn(C)c2c1CSc1ccccc1-2	TDP1 cell CPT inconclusive, DT40 TDP1 no CPT 23.1µM (no result: IL1B secr inh, CtBP-E1A inh, Six1-Eya2 inh)
COc1cc(-c2nn3c(Cc4ccccc4)nnc3s2)cc(OC)c1OC	TDP1 cell CPT 35µM, DT40 TDP1 no CPT inconclusive
Oc1c(CN2CCc3ccccc3C2)cc(Cl)c2cccnc12	CtBP-E1A inh -89.0, Six1-Eya2 inh -92.9, TDP1 cell CPT 5.8µM, DT40 TDP1 no CPT 5.8µM
CC1(C)Cc2ccccc2C(NNC(=O)c2cccnc2)=N1	none
O=C(O)c1ccc(N/N=C/C2=Cc3ccccc3OC2)cc1	none
CCCCc1cc2c(cn1)=C(OC(=O)c1cnc3ccccc3n1)C(C)(OC(=O)CC)C(=O)C=2 (stereo not given)	none
CC(=O)Nc1ccc(-c2cn3cc(C)ccc3n2)cc1	none
Cc1nc(N)nc(N)c1/C=C/C(C)(C)c1ccc(Cl)cc1	IL1B secr inh -106, TDP1 cell CPT inconclusive, DT40 TDP1 no CPT 0.033µM
O=C(N[C@@H]1CCC(=O)N(CC[C@H](Sc2ccc(Br)cc2)c2ccccc2)CC1)OCc1ccccc1	IL1B secr inh inconclusive, TDP1 cell CPT 26µM, DT40 TDP1 no CPT 18µM
COc1ccc(Oc2ccc(N/C=C3\CCCC3=O)cc2)cc1	TDP1 cell CPT inconclusive, DT40 TDP1 no CPT 25.9µM
CCOC(=O)Cc1nnc(NC(=O)C(CC)Sc2nnc3c4ccccc4n(C)c3n2)s1 (stereo not given)	CtBP-E1A inh -71.0, Six1-Eya2 inh inconclusive
Cc1ccc(NC(=O)COc2ccc3oc4c(c3c2)CCCC4)cc1C	none (no result: IL1B secr inh, TDP1 inh, CtBP-E1A inh, Six1-Eya2 inh)
O=C(C[C@H]1C[C@H](C(=O)N2CCCCC2)[C@@]2(CCc3ccccc3)c3[nH]c4cc(-c5ccco5)ccc4c3CCN2C1=O)NCCC1=CCCCC1	TDP1 cell CPT inconclusive, DT40 TDP1 no CPT 18.4µM
COc1ccc(Cl)cc1C(=O)NCCN(C)C	none
CCCOc1ccccc1N/C(N)=N/c1nc(C)cc(C)n1	TDP1 cell CPT inconclusive, DT40 TDP1 no CPT inconclusive
O=C(NCCOc1ccccc1F)c1cc([N+](=O)[O-])ccc1N1CCOCC1	TDP1 cell CPT 5.17µM, DT40 TDP1 no CPT 3.66µM
CSc1ccc(S(=O)(=O)NCCSC(C)(C)C)cc1	TDP1 cell CPT inconclusive
COc1cc2c(cc1OC)CN(Cc1cc(=O)n3c(-c4ccccc4)csc3n1)CC2	TDP1 cell CPT inconclusive, DT40 TDP1 no CPT inconclusive
Cc1cccc2sc(N(CCCN(C)C)C(=O)c3ccc(Cl)s3)nc12	IL1B secr inh -61.8, TDP1 cell CPT 23.1µM!, DT40 TDP1 no CPT inconclusive
CCOC(=O)C1(CC2CCCCO2)CCN(Cc2nc3ccccc3nc2C)CC1 (stereo not given)	TDP1 cell CPT inconclusive, DT40 TDP1 no CPT inconclusive
CCOc1cc(C(=O)NCCc2ccc(S(N)(=O)=O)cc2)cc(OCC)c1OCC	DT40 TDP1 no CPT inconclusive
O=C1c2cccc(OCc3ccc(F)cc3)c2CCN1Cc1ccc(F)cc1	IL1B secr inh -67.8, TDP1 cell CPT inconclusive, DT40 TDP1 no CPT 11.6µM
Cc1ccc2c(CC(=O)Nc3cccc(C(F)(F)F)c3)coc2c1	TDP1 cell CPT 16.4µM, DT40 TDP1 no CPT inconclusive (no result: IL1B secr inh, CtBP-E1A inh, Six1-Eya2 inh)

Screening data: PubChem, National Center for Advancing Translational Sciences (NCATS)
